Eleven compounds from PubChem BioAssay can be followed below.

Assay [1] is described as follows: small molecules captured by biotinylated probe aFSTL3 – biochemical, small-molecule microarray, fluorescence 635/667, stem cell growth factor project, primary screen (AID 1064).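 Note: measures binding of the biotinylated anti-FSTL3 antibody to printed compounds.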 To be noted: higher = more signal.
Assay [2] is described as follows: binders from COS7 lysate, DM2A8 probe, primary screen, torsin A project, cell lysate, small-molecule microarray, fluorescence 635/667 (AID 1065). To be noted: higher = more signal, COS7 lysate expressing mutant human TOR1A.
The nature of assay [3]: small molecules captured by biotinylated probe aFGF2 – biochemical, small-molecule microarray, fluorescence 635/667, stem cell growth factor project, primary screen (AID 1067).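 Note: measures binding of biotinylated aFGF2 protein to printed compounds on slides; z-score merges feature fluorescence and signal-to-noise across triplicate slides.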 To be noted: higher = more signal.
Assay [4] is described as follows: small molecules captured by biotinylated probe aFGF10 – biochemical, small-molecule microarray, fluorescence 635/667, stem cell growth factor project, primary screen (AID 1071).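 Note: score merges 667 nm spot intensity and signal to noise from triplicate slides.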 To be noted: higher = more signal.
The target in assay [5] is Neurogenic locus notch homolog protein 2 (Homo sapiens) (UniProt Q04721). As to the kind of experiment: small molecules binding Notch2 protein – biochemical, small-molecule microarray, 635 nm fluorescence, stem cell growth factors, primary screen (AID 1073). To be noted: higher = more signal.
The target of assay [6] is Pro-neuregulin-1, membrane-bound isoform (Homo sapiens) (UniProt Q02297). As to the kind of experiment: small molecules binding neuregulin-1 protein – biochemical, small-molecule microarray, fluorescence 635/667, psychiatric disease protein project, primary screen (AID 1075).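 Note: score combines 667 nm spot fluorescence with signal to noise.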 Conditions: NRG1 binding, 635 nm fluorescence, higher = more signal.
Assay [7] has as its system Neuregulin-1 EGF-like domain. As to the kind of experiment: small molecules binding NRG1 EGF domain – biochemical, small-molecule microarray, 635 nm fluorescence, primary screen (AID 1081).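 Note: binding of the protein to compounds printed on small-molecule microarray slides.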 Conditions: higher = more signal.
Assay [8] can be described thus: FRG1 expression reporter modulators in myotubes – cell-based, C2C12 myotubes, firefly/Renilla luciferase, luminescence, FRG1 inhibition for FSHD, primary screen (AID 1084). To be noted: FRG1 promoter luciferase, higher = more signal, called active from +8 up or from −8 down.
Assay [9] in a line: small molecules captured by biotinylated probe aFST – biochemical, small-molecule microarray, fluorescence 635/667, stem cell growth factor project, primary screen (AID 1086).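 Note: score merges 667 nm fluorescence with signal-to-noise of each printed compound spot.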 To be noted: higher = more signal.
A short description of assay [10]: binders of probe aHhip on microarray, primary screen, stem cell growth factor project, biochemical, small-molecule microarray, fluorescence 635/667 (AID 1087).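 Note: score merges spot fluorescence at 667nm with spot signal to noise ratio.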 To be noted: higher = more signal.

SMILES strings stand for the structures. Activity calls are given as the source filed them.

Chain of Neurogenic locus notch homolog protein 2 (Homo sapiens) (Q04721 whole entry, looked up, canonical isoform): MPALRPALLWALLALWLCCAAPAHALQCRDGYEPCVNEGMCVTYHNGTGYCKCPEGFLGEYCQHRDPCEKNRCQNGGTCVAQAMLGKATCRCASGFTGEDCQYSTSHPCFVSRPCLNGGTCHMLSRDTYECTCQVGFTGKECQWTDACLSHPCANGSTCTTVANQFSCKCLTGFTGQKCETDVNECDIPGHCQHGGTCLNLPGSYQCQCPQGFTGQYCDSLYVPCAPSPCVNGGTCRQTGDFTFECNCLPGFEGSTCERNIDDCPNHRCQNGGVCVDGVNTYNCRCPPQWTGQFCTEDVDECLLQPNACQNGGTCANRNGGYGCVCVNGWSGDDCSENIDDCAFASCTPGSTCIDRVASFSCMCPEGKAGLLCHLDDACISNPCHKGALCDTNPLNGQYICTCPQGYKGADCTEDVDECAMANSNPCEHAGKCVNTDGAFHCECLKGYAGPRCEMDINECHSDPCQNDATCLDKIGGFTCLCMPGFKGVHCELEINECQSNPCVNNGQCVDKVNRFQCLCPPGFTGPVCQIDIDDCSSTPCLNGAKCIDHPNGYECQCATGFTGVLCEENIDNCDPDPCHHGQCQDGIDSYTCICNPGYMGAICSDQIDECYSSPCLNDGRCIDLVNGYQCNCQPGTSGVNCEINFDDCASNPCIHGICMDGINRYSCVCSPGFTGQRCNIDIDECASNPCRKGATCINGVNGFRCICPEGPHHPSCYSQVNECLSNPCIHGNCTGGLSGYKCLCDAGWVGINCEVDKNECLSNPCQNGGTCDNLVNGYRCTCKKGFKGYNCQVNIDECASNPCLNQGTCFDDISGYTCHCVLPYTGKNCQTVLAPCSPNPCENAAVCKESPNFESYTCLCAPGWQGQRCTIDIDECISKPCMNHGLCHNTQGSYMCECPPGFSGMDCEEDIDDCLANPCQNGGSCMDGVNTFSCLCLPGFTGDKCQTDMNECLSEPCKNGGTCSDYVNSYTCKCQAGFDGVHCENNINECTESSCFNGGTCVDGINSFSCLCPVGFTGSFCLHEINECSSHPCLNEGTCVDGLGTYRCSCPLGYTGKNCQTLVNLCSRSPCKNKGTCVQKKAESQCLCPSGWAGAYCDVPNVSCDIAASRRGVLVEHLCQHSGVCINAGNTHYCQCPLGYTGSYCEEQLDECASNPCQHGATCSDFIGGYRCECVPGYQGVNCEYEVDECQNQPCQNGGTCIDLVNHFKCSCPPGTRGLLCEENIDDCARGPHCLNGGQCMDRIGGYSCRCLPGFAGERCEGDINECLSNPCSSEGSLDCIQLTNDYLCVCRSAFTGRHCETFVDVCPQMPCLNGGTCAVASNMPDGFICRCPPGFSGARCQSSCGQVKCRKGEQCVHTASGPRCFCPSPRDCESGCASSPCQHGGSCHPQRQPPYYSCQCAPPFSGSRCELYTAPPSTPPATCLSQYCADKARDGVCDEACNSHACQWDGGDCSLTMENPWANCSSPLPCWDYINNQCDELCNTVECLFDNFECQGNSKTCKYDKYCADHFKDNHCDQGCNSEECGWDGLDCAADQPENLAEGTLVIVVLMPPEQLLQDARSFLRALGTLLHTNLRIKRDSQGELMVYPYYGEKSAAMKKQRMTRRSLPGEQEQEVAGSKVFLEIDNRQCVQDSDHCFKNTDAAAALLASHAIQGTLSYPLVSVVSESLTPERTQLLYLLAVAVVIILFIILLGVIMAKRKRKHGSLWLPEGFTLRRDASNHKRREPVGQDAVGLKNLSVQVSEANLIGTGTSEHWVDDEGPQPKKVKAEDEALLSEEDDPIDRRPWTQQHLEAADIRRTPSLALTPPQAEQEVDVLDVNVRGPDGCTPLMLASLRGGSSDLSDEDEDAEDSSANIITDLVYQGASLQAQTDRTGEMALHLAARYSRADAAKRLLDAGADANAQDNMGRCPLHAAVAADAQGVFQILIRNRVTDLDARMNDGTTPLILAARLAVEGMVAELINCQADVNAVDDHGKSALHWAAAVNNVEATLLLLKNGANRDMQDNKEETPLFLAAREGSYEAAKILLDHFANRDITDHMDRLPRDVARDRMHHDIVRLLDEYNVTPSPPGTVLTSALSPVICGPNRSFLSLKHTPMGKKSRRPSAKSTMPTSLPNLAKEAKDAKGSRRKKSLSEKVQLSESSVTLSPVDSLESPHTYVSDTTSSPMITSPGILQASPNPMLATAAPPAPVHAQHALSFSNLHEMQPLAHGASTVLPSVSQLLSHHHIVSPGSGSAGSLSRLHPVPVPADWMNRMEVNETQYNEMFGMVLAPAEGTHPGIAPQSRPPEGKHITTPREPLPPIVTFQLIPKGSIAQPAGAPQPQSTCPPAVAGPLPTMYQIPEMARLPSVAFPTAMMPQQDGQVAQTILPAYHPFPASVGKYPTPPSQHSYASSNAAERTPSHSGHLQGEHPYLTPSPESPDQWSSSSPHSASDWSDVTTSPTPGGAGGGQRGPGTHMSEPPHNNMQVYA
Chain of Pro-neuregulin-1, membrane-bound isoform (Homo sapiens) (Q02297 whole entry, looked up, the tested form may be a part, canonical isoform): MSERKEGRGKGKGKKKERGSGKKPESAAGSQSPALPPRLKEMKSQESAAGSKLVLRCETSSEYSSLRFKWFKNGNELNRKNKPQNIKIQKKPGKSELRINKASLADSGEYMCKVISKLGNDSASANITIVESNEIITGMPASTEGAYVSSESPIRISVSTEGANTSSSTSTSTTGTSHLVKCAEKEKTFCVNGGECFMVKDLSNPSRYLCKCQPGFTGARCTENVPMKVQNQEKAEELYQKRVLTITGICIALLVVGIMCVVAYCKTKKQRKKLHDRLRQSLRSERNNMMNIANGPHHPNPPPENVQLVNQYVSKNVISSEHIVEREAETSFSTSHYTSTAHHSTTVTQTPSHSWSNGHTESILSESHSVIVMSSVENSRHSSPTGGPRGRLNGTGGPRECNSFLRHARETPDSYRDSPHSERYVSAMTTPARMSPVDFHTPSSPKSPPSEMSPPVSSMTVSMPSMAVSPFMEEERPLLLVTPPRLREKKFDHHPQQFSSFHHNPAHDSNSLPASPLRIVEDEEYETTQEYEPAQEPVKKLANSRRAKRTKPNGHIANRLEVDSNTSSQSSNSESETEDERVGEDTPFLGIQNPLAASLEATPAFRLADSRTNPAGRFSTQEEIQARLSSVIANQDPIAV

For the compound `CC(C)C(CO)N1C(=O)[C@@H]2[C@H]3C(=O)OCC=C[C@H]3OC23C=CCN(Cn2nnc4ccccc42)C(=O)[C@@H]13` (stereo not given in full), the composite z-score in assay [1] is 0.449; in assay [2] it was -0.292; in [3] it was -0.192; in assay [4], -0.579; in assay [5] it was -1.06; in assay [6], -0.78. In addition, the composite z-score in [7] was 0.332; in assay [9], -0.499; in [10], -0.137. Also, the z-score in [8] was -0.194 (inactive).

Consider `O=C1C2C=CC(C(O)c3ccc(Br)cc3)N(Nc3ccccc3)C2C(=O)N1c1ccccc1` (stereo not given), for which the composite z-score was 0.385 in [1]; 0.227 in assay [2]; 0.191 in assay [3]; 0.82 in [4]; 1.41 in assay [5]; 1.86 in [6]. Moreover, the composite z-score in assay [7] was 1.09; in [9] it was -0.194; in [10], -0.0645. The z-score in assay [8] was -2.33 (inactive).

On to `COc1ccc([Si](C)(C)[C@@H]2[C@@H](CCO)O[C@]3(C(=O)N(Cc4cccc(N5C(=O)COc6ccccc65)c4)c4ccccc43)[C@H]2C)cc1`, for which the composite z-score in assay [1] is 0.0857; in [2], -0.183; in [3], -0.072; in assay [4] it was 0.492; in assay [5] it was 0.0822; in assay [6] it was 1.18. In addition, the values for the composite z-score in [7], in [9] and in assay [10] were 0.818, -0.287 and -0.164, respectively. The z-score in assay [8] is -1.22 (inactive).

With `C=CCC(OC(C)=O)[C@@H]1[C@@H](N(Cc2cccc3ccccc23)C(=O)c2ccc(C)cc2)c2cc(OCCCO)ccc2N1C(=O)c1ccc2ccccc2c1` (stereo not given in full), the composite z-score in assay [1] is -0.0181; in assay [2] it was 0.0379; in assay [3], -0.152; in assay [4] it was 0.409; in assay [5] it was 0.145; in assay [6], -0.126. Besides, the composite z-score in assay [7] is -0.163; in assay [9], 0.137; in assay [10], 0.0695. In addition, the z-score in [8] is -1.8 (inactive).

For the compound `NC(=O)[C@H]1[C@@H]2C(=O)O[C@@H](c3ccccc3)[C@@H](c3ccccc3)N2[C@@H](c2ccc(O)cc2)[C@]12C(=O)Nc1ccc(C#CC3(O)CCCCCC3)cc12`, the composite z-score in assay [1] is 0.0918; in assay [2], 0.417; in assay [3] it was -0.0454; in assay [4] it was 0.607; in [5], 1.35; in assay [6] it was 1.5. Moreover, the values for the composite z-score in [7], in assay [9] and in assay [10] were 1.35, 0.617 and 0.233, respectively. The z-score in assay [8] is -1.46 (inactive).

On to `COc1ccc([Si](C)(C)[C@@H]2[C@@H](CC(=O)N(CCO)Cc3ccccc3)O[C@]3(C(=O)N(C)c4c(Br)cc(C)cc43)[C@H]2C)cc1`, for which the composite z-score in assay [1] was -0.106; in [2], -0.0018; in [3] it was -0.13; in [4], 0.33; in assay [5] it was -0.561; in assay [6], 0.679. Besides, the composite z-score in assay [7] was 0.508; in assay [9], -0.051; in assay [10] it was 0.0052. The z-score in assay [8] was -3.19 (inactive).

For the compound `NC(=O)NCC#Cc1ccc2c(c1)[C@]1(C(=O)N2)[C@H](c2ccc(O)cc2)N2[C@H](c3ccccc3)[C@H](c3ccccc3)OC(=O)[C@H]2[C@@H]1C(N)=O`, the composite z-score in [1] was 0.373; in assay [2], -1.07; in assay [3], -0.0925; in [4] it was -0.568; in [5], -0.847; in assay [6], -0.283. Also, the composite z-score in [7] was 0.266; in assay [9] it was -0.139; in [10], 0.202. In addition, the z-score in assay [8] was -1.07 (inactive).

As to `COC(=O)[C@@]1(Cc2ccc(F)cc2)[C@H]2c3cc(C(=O)N4CCCC4)n(Cc4ccccc4)c3C[C@H]2CN1C(=O)c1ccccc1`, the composite z-score in [1] was 0.106; in [2], -0.663; in [3], 0.0451; in assay [4], 0.19; in [5], 1.56; in [6] it was 1.83. Besides, the results for the composite z-score in assay [7], in [9] and in assay [10] were 1.12, 1.23 and 0.0578, respectively. Also, the z-score in assay [8] is 1.2 (inactive).

Consider `CC(C)CN1C(=O)[C@@]2(Cc3ccccc31)c1ccccc1C(=O)N(Cc1ccccc1)[C@H]2c1ccc(CO)cc1`, for which the composite z-score in assay [1] is 0.849; in assay [2], -0.675; in assay [3], -0.148; in assay [4], -0.0466; in assay [5], -0.713; in assay [6], -0.544. The composite z-score in assay [7] was -0.152; in [9], -0.759; in [10], -0.261. Besides, the z-score in assay [8] is -0.314 (inactive).

Take `COc1ccc([Si](C)(C)[C@@H]2[C@@H](CCO)O[C@]3(C(=O)N(Cc4ccccc4)c4ccc(N5C(=O)COc6ccccc65)cc43)[C@H]2C)cc1`: the composite z-score is -0.169 in assay [1]; 0.217 in [2]; -0.0973 in assay [3]; 0.2 in assay [4]; 0.128 in assay [5]; 0.666 in [6]. For the same compound, the composite z-score was 1.05 in assay [7], 0.17 in assay [9] and -0.0994 in assay [10]. Also, the z-score in assay [8] is -0.409 (inactive).

On to `CCCC=C(CCC)[C@@H](NC(=O)Cc1ccccc1)c1ccc(C(=O)OC)cc1`, for which the composite z-score is 1.22 in assay [1]; -0.0985 in assay [2]; 0.254 in assay [3]; 0.536 in [4]; 1.13 in [5]; 0.807 in [6]. For the same compound, the figures for the composite z-score in assay [7], in [9] and in assay [10] were 0.606, 0.94 and 3.03, respectively. The z-score in assay [8] was -0.26 (inactive).
